High-throughput results as filed in PubChem BioAssay.
Shiga inhibitor – A qHTS for Small Molecule Inhibitors of Shiga Toxin | AID 2315, 2010 | hit rate 9.2% among 290,000 | inhibition, % at 38.7 µM | Vero cells, Shiga toxin protein synthesis inhibition reporter; in the data active = inhibition mostly above about 28%, no sharp cut-off; inactive = mostly below about 43%; note: 0% is about no effect
LmPK inhibitor – qHTS Assay for Inhibitors of Leishmania Mexicana Pyruvate Kinase (LmPK); hit rate 0.37% among 290,000; AID 1721, 2009; Q27686; Potency, µM (titrated, usually from 57.5 µM), inactives show at the top dose activity change, negative = inhibition, usual class: inhibitors; purified LmPK, Kinase-Glo ATP luminescence, 1 h; note: potency is the fitted concentration of half-maximal effect; % is set by controls: 0 for no effect and ±100 for the full control effect
Target sequence (Q27686 whole entry, looked up): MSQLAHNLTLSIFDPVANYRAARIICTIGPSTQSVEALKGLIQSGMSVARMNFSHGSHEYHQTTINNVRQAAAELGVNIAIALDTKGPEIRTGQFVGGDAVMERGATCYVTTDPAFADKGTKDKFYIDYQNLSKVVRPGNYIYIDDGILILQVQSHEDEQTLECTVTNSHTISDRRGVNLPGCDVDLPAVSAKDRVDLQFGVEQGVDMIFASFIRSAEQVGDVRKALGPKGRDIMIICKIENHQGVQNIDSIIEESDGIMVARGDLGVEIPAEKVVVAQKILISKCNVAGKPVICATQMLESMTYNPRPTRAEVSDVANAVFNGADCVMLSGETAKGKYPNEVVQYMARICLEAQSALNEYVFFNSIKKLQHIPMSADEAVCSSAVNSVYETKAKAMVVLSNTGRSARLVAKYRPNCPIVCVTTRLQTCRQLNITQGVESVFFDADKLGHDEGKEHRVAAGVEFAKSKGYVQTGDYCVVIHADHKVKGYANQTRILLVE
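ATP generated from ADP (0.1 mM) and PEP (0.5 mM) by 0.1 nM LmPK over 1 h at room temperature (pH 7.2 imidazole buffer) was detected by coupled luciferase luminescence. Values were normalized to uninhibited and no-enzyme wells.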
Pf growth 48h – Primary qHTS for delayed death inhibitors of the malarial parasite plastid, 48 hour incubation. P. falciparum luciferase growth in erythrocytes, 48 h. Potency, µM (doses to about 28.7 µM), for the others: at the top dose activity change, negative = inhibition, actives largely listed as inhibitors. hit rate 5.9% among 310,000. AID 504832, 2011; note: potency is the fitted concentration of half-maximal effect; % is set by controls: 0 for no effect and ±100 for the full control effect
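Parasite viability was followed by luminescence of a genomically integrated firefly luciferase. Cultures held 0.1% parasitemia at 2% hematocrit (final), incubated under 5% CO2 at 37 C.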
Cycloheximide cs – Cycloheximide Counterscreen for Small Molecule Inhibitors of Shiga Toxin | cell reporter, cycloheximide protein synthesis inhibition counterscreen | max response, % | hit rate 12% among 300,000; in the data active = max response mostly above about 13%, no sharp cut-off; inactive = mostly below about 14%; note: read at 38.3 µM for the half of the compounds with a filed dose; 0% is about no effect
Pf growth 96h – Primary qHTS for delayed death inhibitors of the malarial parasite plastid, 96 hour incubation; P. falciparum luciferase reporter growth, 96 h; Potency, µM (highest dose often 28.7 µM), for the others: at the highest dose activity change, negative = inhibition, actives largely listed as inhibitors; hit rate 6.9% among 320,000; note: potency is the fitted concentration of half-maximal effect; % is set by controls: 0 for no effect and ±100 for the full control effect
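P. falciparum expressing integrated firefly luciferase grown in erythrocytes (2% hematocrit, 0.05% parasitemia final) with compounds for 96 hours at 37 C, 5% CO2. Growth inhibition read as loss of luminescence after adding luciferase detection reagent.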
* = called active by the depositor; i = inactive; u = inconclusive; x = no result shown; [ ] = another dose, or the depositor's remark. Rows were chosen to be rich in hits. Some 22% of all compounds tested hit in one or more screens of this group. Unless noted, calls come from the whole dose curve; as a rule, active = well fitted inhibition curve with a large enough effect; inconclusive = small, poorly fitted or top-dose-only effect, or another doubt; inactive = no such curve, though single readings can be large or run the other way.

SMILES | Shiga inhibitor | LmPK inhibitor | Pf growth 48h | Cycloheximide cs | Pf growth 96h
O=C(Nc1nccs1)c1ccc(N2C(=O)C3CCCCC3C2=O)cc1 (stereo not drawn) | 69.9* | -6.3% | 25.5% | 37.5* | u
CC(=O)Nc1ccc(NC(=O)c2c(C)nn(Cc3ccccc3Cl)c2C)cc1 | -5.8 | -1.8% | -7.8% | -3.6 | -17.1%
CSCCC(N=C(NS(=O)(=O)c1ccc(Br)cc1)c1ccccc1)C(=O)O (stereo not drawn) | -9.5 | 5.1% | -7.3% | 6.4 | 10.5%
Cc1cc(Br)c(OCc2ccc(C(=O)N/N=C3\CC4CC=CC34)cc2)c(Br)c1 (stereo not drawn) | -9.3 | -3.0% | 10.4µM* | 0.5 | u
CSCC[C@H](NC(=O)[C@@H]1CCCN1C(=O)[C@H](CCCN=C(N)N)NC(=O)[C@H](CC(C)C)NC(=O)[C@@H]1CCCN1C(=O)[C@@H](NC(=O)[C@@H](N)CCC(N)=O)C(C)C)C(=O)N[C@H](C(=O)N[C@@H](Cc1ccc(O)cc1)C(=O)N[C@@H](CCCCN)C(=O)O)[C@@H](C)O | -6.3 | x | x | -4.7 | x
CCOC(=O)N1CC=C2C(C#N)=C(N)C(C#N)(C#N)[C@H](c3ccc(OC(C)C)c(OCC)c3)[C@H]2C1 | -7.9 | -3.5% | 5.22µM* | 8.8 | -19.5%
O=c1[nH]c(=O)n(Cc2ccccc2)c2c1C(C(F)(F)F)(C(F)(F)F)N=C(c1ccco1)N2 | -14.5 | 11.4% | u | -1.4 | u
CCCCNC(=S)NNc1c(Cl)cc(Cl)cc1Cl | 2.6 | 0.5% | -2.1% | -0.6 | 8.28µM*
Cc1cc(C(=O)N/N=C/c2cccc([N+](=O)[O-])c2)c(C)o1 | 0.7 | -0.9% | 55.6% | 6.2 | 12.1%
O=C(c1cc(-c2ccc(Br)cc2)on1)N1CCCC1 | 118.1* | -3.4% | 203.3% | 33.1* | 25.5%
Cc1c(Cc2ccccc2)c(=O)oc2c(C)c(OC(C)C(=O)NCC3CCC(C(=O)O)CC3)ccc12 (stereo not drawn) | 16.3 | -0.7% | u | -3.4 | 13.1µM*
Clc1ccccc1Nc1nc2ccccc2o1 | x | x | 381.1% | x | i
COc1ccc(CCCc2nnc(SCC(=O)Nc3nc(C)cs3)n2C)cc1 | -12.0 | 1.1% | 10.4µM* | -2.6 | x
CN(C(=O)COC(=O)c1ccc2c(c1)OCCO2)C1CCCCC1 | x | x | 11.8% | x | 39.1%
COc1cccc(NC(=O)COC(=O)CCC(=O)c2cccs2)c1 | x | x | 24.8% | x | 0.0%
Clc1ccccc1/C=C/c1nc(-c2cccnc2)no1 | 97.9* | -5.7% | 58.2% | 40.6* | 136.7%
Cc1ccc(C)c(NC(=O)c2cnn(-c3ccccc3)c2C)c1 | x | -1.8% | 22.7% | 39.8* | u
CSc1nc(N2CCOCC2)cc(N2CCOCC2)n1 | -6.1 | 7.0% | 9.1% | 1.4 | 1.1%
CC(C)C[C@H](NC(=O)N1CCn2c1nc1ccccc12)C(=O)NCC1CCCO1 (stereo partly drawn) | 9.2 | 2.2% | 10.9% | 7.3 | 4.8%
COc1ccc(/C=C2/CCc3ccccc3C2=O)cc1CN1CCOCC1 | 92.3* | -4.8% | 31.1% | 51.3* | -18.2%
CCC(Sc1nc2ncccc2[nH]1)C(=O)N1CCOCC1 (stereo not drawn) | -5.8 | -0.6% | 9.0% | -0.3 | -22.6%
O=C(NC1CCCC1)C(c1ccc(O)cc1)N(CC1CCCO1)C(=O)C1COc2ccccc2O1 (stereo not drawn) | 9.6 | -0.7% | u | -5.0 | 15.2%
CCOc1ccccc1-c1cc(C(=O)Nc2ccc(C(=O)O)cc2)c2ccccc2n1 | -3.0 | -3.8% | u | -3.8 | 10.4µM*
Clc1ccc(OCc2nn3c(C4CCCCC4)nnc3s2)cc1 | -6.2 | -0.7% | -10.0% | -1.6 | 9.28µM*
O=C(/C=C/c1ccc([N+](=O)[O-])cc1)N1CCN(S(=O)(=O)c2cccs2)CC1 | -8.6 | 2.2% | 28.4% | 0.6 | -5.4%
SMILES | Shiga inhibitor | LmPK inhibitor | Pf growth 48h | Cycloheximide cs | Pf growth 96h
CCOc1ccc(C(=O)N(CC)CC(=O)Nc2ccc3c(c2)OCCO3)cc1 | x | x | 250.2% | x | 188.6%
COCCN1C(=O)C(=O)/C(=C(/O)c2cccc(OC)c2)C1c1ccco1 (stereo not drawn) | -4.8 | 5.0% | 33.5% | 3.2 | 0.9%[5.75 µM]
Cc1cc(C)n(-c2ccc(N3CCOCC3)nn2)n1 | 56.7* | -18.1% | 71.8% | 32.9* | 39.2%
O=C(CCCOc1ccccc1)N1CCN(S(=O)(=O)c2ccccc2)CC1 | x | x | -23.9% | x | -7.3%
CC(C)C(NC(=O)c1ccccc1NC(=O)c1ccccc1)C(=O)NCCCn1ccnc1 (stereo not drawn) | -1.6 | 5.3% | -9.6% | -5.7 | 13.3%
c1ccc(CSc2nc3ncccn3n2)cc1 | x | x | 351.1% | x | 278.0%
CCn1c(N2CCN(CC(=O)c3c(C)n(C)c4ccc(OC)cc34)CC2)nc2c1c(=O)[nH]c(=O)n2C | -0.1 | 4.3% | u | -1.6 | 10.4µM*
O=C(Nc1ccccc1)c1nnsc1S(=O)c1ccc(Cl)cc1 (stereo not drawn) | -26.1 | -0.3% | 63.5% | 9.2 | 15.1%
CCC(=NCc1ccc(Cl)c(Cl)c1)c1nc(-c2ccco2)oc1O | 48.2* | 1.0% | u | 23.0 | 11.7µM*
CCn1nc(C)c(CNC(=O)c2cc(COc3ccccc3SC)on2)c1C | 56.9 | 1.4% | u | 24.9* | 17.9%
CN(CC1CCCN(CCc2ccc(F)cc2)C1)C(=O)CCC(N)=O (stereo not drawn) | 8.5 | 7.8% | u | -0.7 | u
COc1ccc(NC(=O)CN(C)C(=O)CNC(=O)c2ccc3c(c2)OCO3)cc1 | x | x | 17.0% | x | 36.5%
COCc1cc(=O)n2[nH]c(-c3cccc(Br)c3)cc2n1 | 68.4 | -1.8% | 35.7% | 27.3* | -1.3%
CN(C1=C(N2CCCCC2)C(=O)c2ccccc2C1=O)c1ccccc1 | -2.6 | u | 8.28µM* | 11.9 | x
Cc1cc(Nc2ccc(Br)cc2)n2nc(C)nc2n1 | -6.9 | 2.2% | 2.33µM* | -2.4 | u
O=C(CS(=O)(=O)c1ccccc1)N1CCCCCC1 | 52.6* | -6.7% | 38.3% | 17.3* | 27.5%
C=CCN1C(=O)c2ccc(C(=O)N3CCC(C(N)=O)CC3)cc2C1=O | -5.7 | -8.5% | 8.5% | -3.2 | 6.4%
Cc1cc(C)c(NC(=O)c2cccc3c2C(=O)N(C2CCCCC2)C3)c(C)c1 | -5.2 | -5.9% | 0.0% | -7.9 | 44.3%
COc1ccc2c(c1)OC(C)(C)C(c1ccccc1)C2c1ccc(OCCN2CCCC2)cc1 (stereo not drawn) | x | x | 1.69µM* | x | 3.01µM*
O=C(Nc1cccc(C(=O)N2CCOCC2)c1)NC1CCCCC1 | 27.8 | 6.6% | -7.0% | -6.0 | 17.5%
CCC(=O)NCCc1nc2cc(NC(=O)c3ccc(OC)cc3)ccc2n1C | 51.8 | -2.0% | 118.6% | 25.1* | x
CC(=O)n1cc(N(C(=O)CCl)c2ccc([N+](=O)[O-])cc2)c2ccccc21 | -5.8 | 3.6% | 3.7µM* | -2.3 | u
Cc1cc(C(=O)CCl)c(C)n1CCc1ccc(F)cc1 | -27.1 | 1.7% | u | 10.2 | u
Cc1cc2c(cc1S(=O)(=O)CCC(=O)N1CC(C)CC(C)C1)OCC(=O)N2 (stereo not drawn) | 5.1 | 1.6% | 10.5% | -1.7 | 0.8%
Cc1cccc(C)c1NC(=O)C[n+]1cc(-c2ccccc2)n2c1CCC2 | 7.5 | -0.4% | u | -0.9 | 11.7µM*
COc1cc(-c2nnc(SCC3(c4ccc(Br)cc4)OCCO3)o2)cc(OC)c1OC | -8.2 | -2.0% | 10.4µM* | -3.7 | 13.1µM*
O=C(OC(c1ccccc1)c1nccc2ccccc12)c1cccc([N+](=O)[O-])c1 (stereo not drawn) | 35.2 | 2.3% | 1.5% | 32.2* | -52.0%
